Compound activity as filed in PubChem BioAssay.
Hits are enriched below; roughly 9.4% of the tested compounds scored in any of these assays.
NPC1 prom act – NPC1 promoter activation; Huh7 NPC1 promoter luciferase reporter, 24 h; Potency, µM (highest dose often 9.22 µM), hits mostly activators; 2.4% of 320,000 active; note: nearly all actives have a fitted effect of over 60% in size
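Luminescence read-out of NPC1 promoter-driven luciferase in stably transfected Huh7 cells; compounds delivered in DMSO and left 24 h at 37C, 5% CO2, qHTS titration format.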
ELG1 repair inh – blocks ELG1-dependent DNA repair in HEK293T cells; 2.3% of 330,000 active; HEK293T ELG1-luciferase reporter, luminescence, 16 h; DNA damage induced by 5-fluorouridine; Potency, µM (highest dose often 46.1 µM), usual class: inhibitors; note: nearly all actives have a fitted effect of over 55% in size
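Quantitative HTS, concentration-response format. 2,000 cells/well co-treated with 5-fluorouridine and compound, 16 hr in 5% CO2 at 37 °C; ONE-Glo luminescence read after 30 min.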
SMN2 splice up – increases expression of the SMN2 splice variant | HEK293 SMN2-luciferase splicing reporter, luminescence, 30-36 h | Potency, µM (highest dose often 46.1 µM), most hits filed as activators | 2.8% of 210,000 active | AID 1458; note: nearly all actives have a fitted effect of over 55% in size
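HEK293 cells carry an SMN2 minigene-luciferase reporter in which exon 7 inclusion puts luciferase in frame. Cells were seeded at 2000 cells/well, attached for 10-12 hours, then exposed to compounds for 30-36 hours at 37C before ONE-Glo luminescence.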
FLuc counter – inhibits or activates purified firefly luciferase, miR-21 counter-screen; P08659; purified FLuc, Km substrates, luminescence inhibition; Potency, µM (titrated, usually from 57.5 µM), most hits filed as inhibitors; 6.9% of 360,000 active; note: nearly all actives have a fitted effect of over 55% in size
Target sequence (P08659 whole entry, looked up): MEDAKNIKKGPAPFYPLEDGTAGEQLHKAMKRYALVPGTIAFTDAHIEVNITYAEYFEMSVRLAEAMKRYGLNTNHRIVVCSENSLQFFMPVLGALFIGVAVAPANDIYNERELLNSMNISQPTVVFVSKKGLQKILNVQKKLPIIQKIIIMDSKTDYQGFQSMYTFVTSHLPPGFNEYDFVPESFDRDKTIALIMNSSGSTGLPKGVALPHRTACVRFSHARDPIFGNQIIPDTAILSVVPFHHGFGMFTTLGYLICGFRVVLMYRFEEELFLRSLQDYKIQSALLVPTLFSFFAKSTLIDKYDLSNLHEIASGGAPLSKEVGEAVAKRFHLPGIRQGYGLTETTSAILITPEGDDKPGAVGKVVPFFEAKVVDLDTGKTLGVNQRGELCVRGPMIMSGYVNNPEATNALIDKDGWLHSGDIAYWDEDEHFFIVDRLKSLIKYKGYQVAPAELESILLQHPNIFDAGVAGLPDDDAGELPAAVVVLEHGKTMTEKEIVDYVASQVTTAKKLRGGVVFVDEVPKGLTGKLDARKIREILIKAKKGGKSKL
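Purified P. pyralis luciferase, 10 nM final, with Km-level 10 uM D-luciferin and 10 uM ATP in 50 mM Tris acetate pH 7.5, 10 mM Mg acetate, 0.01% Tween-20, 0.05% BSA; 6-point qHTS titration about 60 µM downward; luminescence read.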
Rab9 promoter act – activators of Rab9 promoter. 2.8% of 320,000 active. Huh7 Rab9 promoter-luciferase reporter, luminescence, 24 h. Potency, µM (series often up to 9.22 µM), most hits filed as activators; note: nearly all actives have a fitted effect of over 60% in size
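Stable Rab9-luc Huh7, 1500 cells/well, 2 h settle; cmpd in DMSO, 24 h, 37 °C/5% CO2; luciferase reagent 10 min RT; luminescence.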
ELG1 genotox – genotoxicity induction in ELG1-luciferase HEK293T cells | HEK293T ELG1-luciferase reporter, luminescence, 16 h | Potency, µM (top dose mostly 46 µM), most hits filed as activators | 1.3% of 330,000 active | AID 504466; note: nearly all actives have a fitted effect of over 60% in size
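Step 1: seed 2,000 HEK293T ELG1-luciferase cells per well. Step 2: add compound or DMSO, incubate 16 hr at 37 °C. Step 3: ONE-Glo, 30 min at room temperature, read luminescence.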
Large screens that a line does not name were inactive. Calls come from the whole dose curve; as a rule, active = well fitted curve in the direction sought with a large enough effect; inconclusive = small, poorly fitted or top-dose-only effect, or another doubt; inactive = no such curve, though single readings can be large; an effect the other way counts as inactive or inconclusive.

N#CCc1nc(-c2cc3ccccc3oc2=O)cs1	none
CCCC(=O)Nc1ccc(-c2csc(-c3cccnc3)n2)cc1	FLuc counter inconclusive, Rab9 promoter act inconclusive (no result: SMN2 splice up)
COc1cccc(-c2ccc3c(N)c(C(=O)c4ccc(F)cc4)sc3n2)c1	none (no result: NPC1 prom act, ELG1 repair inh, Rab9 promoter act, ELG1 genotox)
NC(=O)c1c(NC(=O)c2cc3ccccc3o2)sc2c1CCC2	NPC1 prom act 0.32µM, ELG1 repair inh inconclusive, SMN2 splice up 2.2µM, FLuc counter 0.43µM, Rab9 promoter act 0.22µM, ELG1 genotox 0.92µM
CC(=O)NC(=S)Nc1ccc(NC(=O)c2cccs2)cc1	NPC1 prom act inconclusive, SMN2 splice up inconclusive, FLuc counter inconclusive, Rab9 promoter act inconclusive
O=C(Nc1ccc(Oc2ccc(C(=O)O)c(C(=O)O)c2)cc1)c1cccs1	FLuc counter 21.3µM (no result: SMN2 splice up)
Cc1cc(C(=O)COC(=O)CCC(=O)c2ccc3c(c2)OCCO3)c(C)n1Cc1ccco1	ELG1 repair inh inconclusive, FLuc counter 8.5µM, ELG1 genotox inconclusive
COc1ccc(-n2nc([N+](=O)[O-])c(=NCCc3cccc(C)c3)n2O)cc1	NPC1 prom act inconclusive, Rab9 promoter act 2.2µM (no result: SMN2 splice up)
Cc1ccc(C(=O)NCCn2cc(SCC(=O)Nc3cc(C)on3)c3ccccc32)cc1	ELG1 repair inh inconclusive, FLuc counter 5.4µM, Rab9 promoter act inconclusive, ELG1 genotox inconclusive
Cc1cccn2cc(-c3cc4ccccc4oc3=O)nc12	NPC1 prom act 0.112µM, ELG1 repair inh inconclusive, FLuc counter 0.19µM, Rab9 promoter act 0.141µM, ELG1 genotox 0.82µM (no result: SMN2 splice up)
O=C(Nc1nc2ccc(S(=O)(=O)N3CCCC3)cc2s1)c1cccs1	FLuc counter inconclusive
C/C(N)=C(/C#N)C(=O)CSc1nnc(Nc2ccccc2C)s1	NPC1 prom act inconclusive, FLuc counter inconclusive
O=C(Nc1ccccn1)c1ccc(Cl)c(S(=O)(=O)N2CCCCCC2)c1	FLuc counter 21µM, Rab9 promoter act inconclusive (no result: SMN2 splice up)
COc1cc(/C=C/C(=O)OCC(=O)c2ccc(OC(F)F)cc2)ccc1O	ELG1 repair inh 18µM (no result: NPC1 prom act, SMN2 splice up, FLuc counter, Rab9 promoter act)
CCOc1ccc(C(=O)NCCc2sc3nc(-c4ccc(Cl)cc4)nn3c2C)cc1OCC	none (no result: NPC1 prom act, ELG1 repair inh, SMN2 splice up, Rab9 promoter act, ELG1 genotox)
CCOc1ccc(-n2nc3ccc(NC(=O)c4ccc(-c5cccc(Cl)c5)o4)cc3n2)cc1	FLuc counter inconclusive (no result: NPC1 prom act, ELG1 repair inh, Rab9 promoter act, ELG1 genotox)
O=C(O)c1cc(-c2cccnc2)nc2ccccc12	ELG1 repair inh inconclusive (no result: SMN2 splice up)
COc1cc(C=C2C(=O)c3ccccc3C2=O)cc(OC)c1OC	FLuc counter inconclusive, ELG1 genotox inconclusive
O=C(Nc1ccccc1)N1CCCC2CCCCC21 (centres undefined)	NPC1 prom act inconclusive, ELG1 repair inh inconclusive, SMN2 splice up 11µM, FLuc counter 15µM, Rab9 promoter act 3.2µM, ELG1 genotox 21µM
COc1ccccc1NC(=O)CSc1nc2sc(C)c(C)c2c(=O)n1C	ELG1 repair inh 15µM (no result: SMN2 splice up)
O=C(N/N=C/c1ccc(Cl)cc1)c1cc(-c2cccnc2)nc2ccccc12	ELG1 repair inh inconclusive
CC(NC(=O)c1cccc(NC(=O)c2nsc3ccccc23)c1)c1ccccc1 (centres undefined)	FLuc counter 3.79µM (no result: NPC1 prom act, ELG1 repair inh, SMN2 splice up, Rab9 promoter act, ELG1 genotox)
COc1ccccc1NC(=O)CN1CCC(n2nnc3cc(F)ccc32)CC1	ELG1 repair inh 21µM
COc1cccc(-n2c(SCC(=O)Nc3nc4ccccc4s3)nc3ccccc3c2=O)c1	ELG1 repair inh inconclusive (no result: SMN2 splice up)
CCOC(=O)c1oc2ccc(S(=O)(=O)n3nc(-c4cc(OC)cc(OC)c4)cc3N)cc2c1C	none (no result: NPC1 prom act, ELG1 repair inh, Rab9 promoter act, ELG1 genotox)
CCOc1ccc(OCc2ccc(C(=O)Nc3ccc(Cl)cn3)o2)cc1	NPC1 prom act inconclusive, SMN2 splice up 18µM, FLuc counter inconclusive
COc1ccc(NC(=O)/C(C#N)=C/c2ccc(-c3ccc(Cl)c(C(=O)O)c3)o2)cc1	NPC1 prom act inconclusive, ELG1 repair inh inconclusive, FLuc counter 0.48µM, Rab9 promoter act 3.5µM, ELG1 genotox inconclusive (no result: SMN2 splice up)
COc1cc(-c2nnn(Cc3ccccc3C)n2)cc(OC)c1OC	ELG1 repair inh 23.1µM (no result: SMN2 splice up)
Cc1ccc(Cn2c(C)c3cnn(CC(=O)NCCc4ccc(Cl)cc4)c(=O)c3c2C)cc1	none (no result: NPC1 prom act, ELG1 repair inh, Rab9 promoter act, ELG1 genotox)
Cc1cccc(Nc2nnc(-c3ccc(C)c(S(=O)(=O)NCC4CCCO4)c3)c3ccccc23)c1 (centres undefined)	none (no result: NPC1 prom act, ELG1 repair inh, Rab9 promoter act, ELG1 genotox)
